Laboratory results as given in PubChem BioAssay (Tox21).
Records with an inconclusive call do not appear. Calls of active or inactive are those of the source. The call rests on the fitted dose curve; in most records, active means well fitted curve in the direction sought with a large enough effect in the repeat runs; inconclusive means weak or mixed curves; inactive means no such curve, though single readings can be large; an effect the other way counts as inactive or inconclusive.

assay: qHTS assay to identify small molecule antagonists of the estrogen related receptor signaling pathway with the pleiotropic PPARgamma coactivator (PGC) cell viability counter screen (AID 1224822;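 further: viability read after 17.5 h compound exposure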); conditions: ERR/PGC reporter cell line viability counter screen; series mostly up to 46.1 µM; viability change, negative = cytotoxic: at the top concentration
How it was run: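 Viable cell signal (CellTiter-Fluor, 30 min, 37 C/5% CO2) was measured in PGC/ERR cells after a 17.5 h compound incubation.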
On the % scale 0 is the no-effect control and ±100 the full control effect; potency means the concentration at half of the fitted maximal effect.

Compound | Potency | viability change, negative = cytotoxic
Cc1cccc(-c2[nH]c(C(C)(C)C)nc2-c2ccc3nccnc3c2)n1 | 8.1 µM (active) | –
OCC1O[C@H]([S-])C(O)[C@@H](O)[C@@H]1O.[Au+] (some centres not stated) | 9.08 µM (active) | –
NOCC(=O)O | – | 7.37% (inactive)
CCN(CC)CCOc1ccc(Nc2ncc3cc(-c4c(Cl)cccc4Cl)c(=O)n(C)c3n2)cc1 | 1.74 µM (active) | –
CN(C)C(=O)/N=N/C(=O)N(C)C | – | 10.4% (inactive)
N#C/C(=C\c1ccc(O)c(O)c1)C(=O)NCCc1ccccc1 | – | -8.36% (inactive)
COc1ccc2c(c1)c(CC(=O)O)c(C)n2C(=O)c1ccccc1 | – | 8.13% (inactive)
COCCOc1cc2nc[nH]c(=O)c2cc1OCCOC | – | 6.83% (inactive)
N=c1c[n+](N2CCOCC2)[n-]o1 | inactive | –
C[C@@H](NCCc1ccc(O)cc1)[C@@H](O)c1ccc(O)cc1 | – | 3.61% (inactive)
O=C1/C(=C/c2ccsc2)CC/C1=C\c1cccs1 | – | 14.7% (inactive)
CC[C@@H](C)[C@H]1O[C@]2(CC[C@@H]1C)C[C@@H]1C[C@@H](C/C=C(\C)[C@@H](O[C@H]3C[C@H](OC)[C@@H](O[C@H]4C[C@H](OC)[C@@H](O)[C@H](C)O4)[C@H](C)O3)[C@@H](C)/C=C/C=C3\CO[C@@H]4[C@H](O)C(C)=C[C@@H](C(=O)O1)[C@]34O)O2 | 23.7 µM (active) | –
CCCCC[C@H](CC(=O)NO)C(=O)N[C@H](C(=O)N1CCC[C@H]1CO)C(C)C | – | -17% (inactive)
N[C@H](CO)C(=O)O | – | 4.65% (inactive)
C[N+](C)(C)CC=O | – | 3.23% (inactive)
CC(=O)N[C@H](C(=O)O)C(C)(C)SN=O | – | 16% (inactive)
O=C1OC(=O)C2C3CCC(O3)C12 (configuration not stated) | – | -2.98% (inactive)
O=c1cc(-c2ccccc2)oc2c(O)c(O)ccc12 | – | -15% (inactive)

assay: qHTS assay to identify small molecule agonists of the estrogen related receptor signaling pathway with the pleiotropic PPARgamma coactivator (PGC) (AID 1224823); conditions: ERR/PGC reporter cell line, luciferase agonist mode; series mostly up to 46.1 µM; activation: at the top concentration
How it was run: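 Luminescence readout (One-Glo, 30 min RT) from PGC/ERR cell line treated 18 h at 37 C with pin-tool-delivered DMSO compound solutions; cells plated 6 h before dosing. Quantitative HTS format.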

Compound | activation | Potency
CC(N)(Cc1ccc(O)cc1)C(=O)O (configuration not stated) | -8.31% (inactive) | –
NC/C=C\C(=O)O | -3.28% (inactive) | –
Fc1ccc(C(OCCCc2cnc[nH]2)c2ccc(F)cc2)cc1 | -12.9% (inactive) | –
COCc1nc2c([nH]1)c(=O)n(C)c(=O)n2CC(C)C | -5.15% (inactive) | –
O=C(/C=C/c1ccc(O)c(O)c1)OCCc1ccccc1 | – | 14.4 µM (active)
O=C1NC(=O)/C(=C/c2ccc(-c3ccc(F)cc3O)o2)S1 | -7.46% (inactive) | –
CCOC(=O)C1=C(O)C(=O)N(Cc2ccccc2)C1 | 7.02% (inactive) | –
C=CCc1cccc(/C=N/NC(=O)CN2CCN(Cc3ccccc3)CC2)c1O | 1.19% (inactive) | –
COC1(C2=NCCN2)COc2ccccc2O1 (configuration not stated) | -3.55% (inactive) | –
O=C(OCCN1CCOCC1)C1(c2ccccc2)CCCCC1 | -8% (inactive) | –
Cn1c(=O)c(-c2c(Cl)cccc2Cl)cc2cnc(Nc3ccc(N4CCOCC4)cc3)nc21 | – | 0.0531 µM (active)
CC(=O)N[C@@H](Cc1c[nH]c2ccccc12)C(=O)OCc1cc(C(F)(F)F)cc(C(F)(F)F)c1 | 3.15% (inactive) | –
CCNC(=O)[C@H]1O[C@@H](n2cnc3c(N)nc(NCCc4ccc(CCC(=O)O)cc4)nc32)[C@H](O)C1O (some centres not stated) | – | 1.28 µM (active)
Cc1ccc(S(=O)(=O)/C=C/C#N)cc1 | – | 15.5 µM (active)
CC1(C)CCC2=C(O1)c1ccccc1C(=O)C2=O | -33% (inactive) | –
Cc1cccc(-c2[nH]c(C(C)(C)C)nc2-c2ccc3nccnc3c2)n1 | -30.5% (inactive) | –
OCC1O[C@H]([S-])C(O)[C@@H](O)[C@@H]1O.[Au+] (some centres not stated) | -33% (inactive) | –
NOCC(=O)O | -7% (inactive) | –
CCN(CC)CCOc1ccc(Nc2ncc3cc(-c4c(Cl)cccc4Cl)c(=O)n(C)c3n2)cc1 | – | 0.0908 µM (active)
CN(C)C(=O)/N=N/C(=O)N(C)C | -2.32% (inactive) | –
CC[C@@H]1Cc2cc(O)ccc2C2=C1c1ccc(O)cc1C[C@H]2CC | -27.2% (inactive) | –
COc1ccc2c(c1)c(CC(=O)O)c(C)n2C(=O)c1ccccc1 | -5.09% (inactive) | –
COCCOc1cc2nc[nH]c(=O)c2cc1OCCOC | 2.8% (inactive) | –
N=c1c[n+](N2CCOCC2)[n-]o1 | – | inactive
O=C1NC(=O)c2cc(Nc3ccccc3)c(Nc3ccccc3)cc21 | -23.2% (inactive) | –
Cn1c(=O)c2c(nc(/C=C/c3cccc(Cl)c3)n2C)n(C)c1=O | -5.4% (inactive) | –
O=C1/C(=C/c2ccsc2)CC/C1=C\c1cccs1 | – | 21.1 µM (active)
CC[C@@H](C)[C@H]1O[C@]2(CC[C@@H]1C)C[C@@H]1C[C@@H](C/C=C(\C)[C@@H](O[C@H]3C[C@H](OC)[C@@H](O[C@H]4C[C@H](OC)[C@@H](O)[C@H](C)O4)[C@H](C)O3)[C@@H](C)/C=C/C=C3\CO[C@@H]4[C@H](O)C(C)=C[C@@H](C(=O)O1)[C@]34O)O2 | -28.5% (inactive) | –
Nc1ncnc2c1c(-c1ccc(Oc3ccccc3)cc1)cn2C1CCCC1 | -7.82% (inactive) | –
